Reference: PubChem BioAssay AID1471 (National Center for Advancing Translational Sciences (NCATS), 2008)
Out of some 230,000 compounds screened, about 310 (0.13%) were called active. Another 2% or so got no clear call; they are omitted. Calls follow the shape of the dose curve; as a rule, active = well fitted activation curve with a large enough effect; inconclusive = small, poorly fitted or top-dose-only effect; inactive = no such curve, though single readings can be large or run the other way. Shown is part of a subset that was picked to be rich in actives.

Assay: qHTS Multiplex Assay to Identify Dual Action Probes in a Cell Model of Huntington: Cytoprotection (ATP); also: nearly all actives have a fitted effect of over 45% in size;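 as to cytoprotection (ATP increase): toxic huntingtin expression switched on by the ecdysone agonist tebufenozide; % of control where 0% means no effect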
Details: PC12 HTT-Q103 induced, ATP luminescence, 40 h; series mostly up to 56.4 µM; cytoprotection (ATP increase): at the top concentration
How it was run: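 Compounds were screened for protection of PC12 cells against cell death after tebufenozide induction (100 nM final) of mutant Huntingtin exon 1 (Q103) fused to GFP.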
Potency is read from the fitted curve at half-maximal effect.

Cytoprotection (ATP increase), inactive:
CC/C=C\C/C=C\C/C=C\C/C=C\C/C=C\C/C=C\CCC(=O)NCCc1ccc(O)c(O)c1 -58.8%, NC(=O)c1c(NC(=O)CSc2nc(N)cc(=O)[nH]2)sc2c1CCCC2 2.28% [at 10 µM], O=C(Cc1ccc(F)cc1)NC1CCCC1 14.1%, CCOC(=O)N1CCN(CC(=O)Nc2ccc(F)cc2)CC1 -4.62% [at 10 µM], N#C/C(=C\C1=C(N2CCOCC2)C(=C\c2ccccc2)/CC1)C(=O)Nc1ccccc1F 6.74% [at 10 µM], CCOC(=O)C1=C(C)c2ccccc2OC1C(=O)OCC (stereo not given), COc1cccc(-c2cc(=O)c3cc(NC(=O)c4ccc(C)cc4)ccc3[nH]2)c1 -326%, O=C1CCC[C@@H]2CC(N3CCCCC3)C[C@@H]3CCN1[C@H]23 (stereo not given in full) -15.5% [at 96.6 µM], CN(C)c1nc(N)nc(Cn2nnc(-c3ccc(C(F)(F)F)cc3)n2)n1 -14.2%, CC(C)(C)OC(=O)NCCCC1=CC2=CC(=O)C(C)(OC(=O)c3ccco3)C(=O)C2=CO1 (stereo not given) -5.66%, CC(C)=CCC[C@]1(C)[C@@H](CC=C(C)C)C[C@@]2(CC=C(C)C)C(=O)[C@]1(C(=O)C(C)C)C(=O)C(CC=C(C)C)=C2O -130%, Cc1ccc(Nc2nc(N)nc(CSc3nnc(C)s3)n2)cc1 18.8% [at 10 µM], CCNC(=O)COC(=O)/C=C/c1c(C)nn(Cc2cccc(OC)c2)c1Cl -27%, COc1ccc(-c2nc(-c3ccccc3)oc2Nc2ccc3ccccc3c2)cc1, CC1=C2[C@@H](O)[C@H]([C@@H](C)C(=O)NCCC(C)C)CC[C@@]2(C)C=CC1=O 16%, CC(=O)CC(c1ccccc1)C1C(=O)Oc2ccccc2C1=O (stereo not given) 19%, Cc1c(N=Nc2ccc(N(C)C)cc2)c(=O)n(-c2ccccc2)n1C -1.47% [at 10 µM], COc1ccc(-c2noc(-c3ccc(C)cc3)n2)cc1 -47.5%, CCCCC/C=C\C/C=C\CCCCCCCCCC(=O)O 27.2%, COC(C)C(C(=O)OCC1=CCN2CC[C@H](O)[C@@H]12)C(C)C (stereo not given in full) -53.3%, COC(=O)C(C(=O)OC)[C@@H](NC=O)c1ccccc1 -30.4%, COCCCNC(=O)Cn1cc(/C=C(\C#N)C(=O)N2CCN(c3ccccc3)CC2)c2ccccc21 1.65% [at 10 µM], Cc1cc2oc(=O)cc(-c3ccccc3)c2c(C)c1-c1ccc(OC(F)(F)F)cc1 -0.152%, C[C@H]1Cc2c(-c3ccccc3)nc3c(c2CO1)CN(S(=O)(=O)c1ccc(Cl)c2nonc12)CC3 -22.4% [at 10 µM], NC(=O)C(=O)N/N=C/c1ccc([N+](=O)[O-])o1 -372%, COc1ccc(C2CC(=O)Oc3ccc(C(C)(C)C)cc32)cc1 (stereo not given) -9.32%, Cc1cccc(C)c1NC(=O)NC1=CCCN1C -5.92%, CC(C)(C)NCC(O)COc1cccc2[nH]c(=O)[nH]c12 (stereo not given) 14.7%, COc1ccc(OC)c(NC(=O)c2cnn(-c3ccccc3Cl)c2NC(=O)c2ccco2)c1 -18.6%, Cc1csc(-c2nc3ccccc3n2C)n1 -116% [at 1.9 µM], NC(=O)c1sc(-c2ccsc2)cc1N -22.8%, O=c1c(O)c(Br)ccc2c(Br)c(O)c(O)c(O)c12 -29.5%, Oc1ccc(Cl)c2c1CCC2 22.2%, Cc1csc(-c2coc3cc(O[C@@H]4O[C@H](CO)[C@@H](O)[C@@H](O)[C@H]4O)ccc3c2=O)n1 -383%, CCn1c(C(C)C)n[nH]c1=S -26.1%, C[C@H]1Cc2c(-c3ccccc3)nc3c(c2CO1)CN(C(=O)C1CC1)CC3 -5.29% [at 10 µM], CCCCC/C=C\C/C=C\CCCCCCCCCC(N)=O -31.3%

Potency, active:
CCCCc1nnc(NC(=O)CSc2nc(N)cc(=O)[nH]2)s1 3.16 µM, N#Cc1ccc(-c2nc3cc(C#N)c(C#N)cc3nc2-c2ccccc2)cc1C#N 2.82 µM, COc1ccc(-c2nc(-c3ccccc3)no2)c(OC)c1 5.62 µM
